Here are results for twelve compounds from PubChem BioAssay (NCATS).

Assay [1] in a line: Cell Viability - Mesenchymal (AID 546).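 Also: cells exposed to compound for 40 hours before reading.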 Also: potency is read from the fitted curve at half-maximal effect.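 As to activity change, negative = cytotoxicity: 0% = DMSO only and -100% = 100 µM tamoxifen.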 To be noted: mesenchymal cells viability, qHTS; activity change, negative = cytotoxicity: at 91.7 µM (top of the series). In outline: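 CellTiter-Glo luminescence (intracellular ATP, 20 min room temperature) after 40 hr compound exposure at 37 °C of 1000 glomerulus-derived human kidney mesenchymal cells/well; AC50 values obtained by fitting qHTS concentration-response data to the Hill equation.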
Background: qHTS replaces the single test concentration by a dilution series.

The target of assay [2] is 3',5'-cyclic-AMP phosphodiesterase 4B (Homo sapiens) (UniProt Q07343). The assay can be described thus: qHTS Assay for Inhibitors of PDE-IV (AID 607; active = well fitted activation curve with a large enough effect in the main read-out, with a control signal flat, not every such curve was filed as active; also: % of control where 0% means no effect). The essentials: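 HEK293 ACTOne cells with CNG channel (1000/well), endogenous PDE4; membrane potential dye, compounds up to 22.9 uM final. Fluorescence Ex 535/Em 590; RO 20-1724 (100 uM final) as reference.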
The nature of assay [3]: Cellular Toxicity (caspase-3) HUV-EC-C (AID 656).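 Also: 0% = DMSO basal and 100% = 100 µM tamoxifen.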 The essentials:
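Concentration-dependent caspase 3/7 induction was assessed in HUV-EC-C cells exposed for 16 hours. Data scaled between DMSO and tamoxifen (100 uM) controls.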

A short description of assay [4]: Cellular Toxicity (caspase-3) SHSY5Y (AID 657). In outline:
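Readout: caspase-cleaved peptide-aminoluciferin substrate driving luciferase light in SH-SY5Y neuroblastoma cells after 16 h treatment. Response normalized to DMSO and 10 uM staurosporine controls.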

Assay [5] in a line: Cellular Toxicity (caspase-3) BJ (AID 658).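 Also: 0% = DMSO basal and 100% = 10 µM staurosporine.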 The essentials:
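Caspase-Glo 3/7 luminescence, read 1 hr after reagent at room temperature, in normal BJ fibroblasts exposed 16 hours at 37 °C. AC50 values from Hill-equation concentration-response, scaled between DMSO basal and 10 uM staurosporine as 100%.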

Assay [6] in a line: Cellular Toxicity (caspase-3) MRC-5 (AID 659). Also: potency is read from the fitted curve at half-maximal effect.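 As to caspase-3 activation: 0% = DMSO basal and 100% = 10 µM staurosporine.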 To be noted: Potency: caspase-3 activation. The essentials:
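Luminescent Caspase-Glo 3/7 read-out (1 h, room temperature) after a 16 h, 37 °C compound exposure of MRC-5 lung fibroblasts at 1500 cells/well. Concentration-response AC50 from Hill equation; 0% DMSO, 100% 10 uM staurosporine.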

Assay [7] can be described thus: Cellular Toxicity (caspase-3) Mesangial (AID 660).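 Also: combined caspase 3 and 7 activity read by Caspase-Glo luminescence; cells exposed to compound for 16 h before the caspase read.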 The essentials:
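AC50 values come from Hill-equation fits of caspase 3/7 activation, measured as Caspase-Glo luminescence in human glomerular mesangial cells exposed to compound for 16 h at 37 °C; 100% set by 100 uM tamoxifen.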

Assay [8] is described as follows: Cellular Toxicity (caspase-3) SK-N-SH (AID 661).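 Also: 0% = DMSO basal and 100% = 10 µM staurosporine.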 The essentials: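 Apoptosis readout in SK-N-SH neuroblastoma: Caspase-Glo 3/7 luminescence following 16 hr treatment in complete culture medium. Normalization used DMSO and 10 uM staurosporine controls.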
A short description of assay [9]: Cellular Toxicity (caspase-3) H-4-II-E (AID 663).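 Also: cells exposed to compound for 16 hr before readout; 0% = DMSO basal and 100% = 100 µM tamoxifen.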 To be noted: Potency: caspase-3 activation. The essentials:
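Caspase 3/7 activation measured by luminescent aminoluciferin substrate cleavage after 16 hr compound treatment of H-4-II-E cells in complete medium. Increase normalized between DMSO (basal) and 100 uM tamoxifen (100%); Hill-equation AC50 from concentration-response.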

A short description of assay [10]: Cellular Toxicity (caspase-3) Hek293 (AID 664).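 Also: cells exposed to compound for 16 h at 37 °C before readout.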 The essentials: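 Apoptosis readout: Caspase-Glo 3/7 signal in human HEK293 cells following 16-hour compound incubation. Responses scaled between DMSO baseline and 100 uM tamoxifen.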
The nature of assay [11]: Cellular Toxicity (caspase-3) N2a (AID 665).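 Also: compound exposure lasted 16 h at 37 °C before readout.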 To be noted: Potency: caspase-3 activation. In outline: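 Concentration-response qHTS: compound-induced caspase-3/7 luminescence in N2a cells (16 h, 37 °C), relative to DMSO and 10 uM staurosporine controls; AC50 obtained using the standard Hill equation.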
Assay [12] in a line: Cellular Toxicity (caspase-3) NIH 3T3 (AID 666).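 Also: 0% = DMSO basal and 100% = 100 µM tamoxifen stimulation.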 The essentials:
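Activity: caspase-3/7 induction, NIH 3T3 cells, 16 hr treatment at 37°C, luminescent Caspase-Glo detection; AC50 via Hill equation.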

The target of assay [13] is Cytochrome P450 2D6 (Homo sapiens) (UniProt P10635). The assay can be described thus: qHTS Assay for Inhibitors and Substrates of Cytochrome P450 2D6 (AID 891). Also: potency is read from the fitted curve at half-maximal effect; nearly all actives have a fitted effect of over 60% in size. The essentials:
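Luminescent read-out of luciferin formed by 5 nM human CYP2D6 demethylating 30 uM Luciferin-ME EGE (Km level) over 60 min at room temperature after NADPH regeneration addition. Data normalized to full inhibition by 1.43 uM quinidine.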

The nature of assay [14]: Confirmation and Secondary Assay for Modulators of Hemoglobin Beta Chain Splicing at IVS2 654 locus (AID 910).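 Also: HeLa cells stably carrying EGFP split by mutant beta-globin IVS2-654 intron; per-well total GFP intensity by laser scanning cytometry after 2-day treatment; % of control where 0% means no effect.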 The essentials: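 Readout: per-well total peak green fluorescence (488 nm ex, 500–520 nm em) from objects 5–250 µm, reflecting correct splicing of an EGFP-654 reporter. Compounds were applied for 2 days at 37 °C to overnight-plated HeLa EGFP-654 cells; controls were DMSO and 500 nM IVS2-654 PNA.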

In assay [15] the target is Cytochrome P450 3A4 (Homo sapiens) (UniProt P08684). The assay can be described thus: qHTS Assay for Inhibitors and Substrates of Cytochrome P450 3A4 (AID 884). Also: % is scaled to controls: 0 for no effect and ±100 for the full control effect; nearly all actives have a fitted effect of over 50% in size. The essentials:
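Luminescent readout of luciferin produced by CYP3A4 (20 nM) dealkylation of Luciferin-PPXE, 25 uM (its KM). NADPH-driven reaction ran 60 min at RT after 10 min compound preincubation; data scaled to 57 uM ketoconazole as 100% inhibition.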

For assay [16], the target named is Guanine nucleotide-binding protein G(i) subunit alpha-1 (Homo sapiens) (UniProt P63096). The assay can be described thus: qHTS Assay for Inhibitors of RGS12 GoLoco Motif Activity (Green Fluorophore) (AID 879).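 Also: 0% = labeled peptide with Gαi1 and full inhibition = labeled peptide alone without protein; negative values mean loss of peptide binding seen as reduced polarization.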 In outline: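 A drop in FITC polarization marked displacement of the FITC-tagged RGS12 GoLoco peptide (10 nM) from Gαi1 (50 nM). Compounds were incubated 10 min at room temperature in Tris pH 7.5 buffer containing 150 mM NaCl, 0.1 mM GDP and 0.05% NP40; unlabeled peptide titration served as control.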

Molecules are shown by their SMILES. Unmarked numbers belong to inactive results. Inconclusive results are not listed. The source made the active and inactive calls. Unless noted, calls follow the shape of the dose curve; as a rule, active = well fitted curve in the direction sought with a large enough effect; inconclusive = small, poorly fitted or top-dose-only effect, or another doubt; inactive = no such curve, though single readings can be large; an effect the other way counts as inactive or inconclusive.

Sequence of 3',5'-cyclic-AMP phosphodiesterase 4B (Homo sapiens) (Q07343 whole entry, looked up): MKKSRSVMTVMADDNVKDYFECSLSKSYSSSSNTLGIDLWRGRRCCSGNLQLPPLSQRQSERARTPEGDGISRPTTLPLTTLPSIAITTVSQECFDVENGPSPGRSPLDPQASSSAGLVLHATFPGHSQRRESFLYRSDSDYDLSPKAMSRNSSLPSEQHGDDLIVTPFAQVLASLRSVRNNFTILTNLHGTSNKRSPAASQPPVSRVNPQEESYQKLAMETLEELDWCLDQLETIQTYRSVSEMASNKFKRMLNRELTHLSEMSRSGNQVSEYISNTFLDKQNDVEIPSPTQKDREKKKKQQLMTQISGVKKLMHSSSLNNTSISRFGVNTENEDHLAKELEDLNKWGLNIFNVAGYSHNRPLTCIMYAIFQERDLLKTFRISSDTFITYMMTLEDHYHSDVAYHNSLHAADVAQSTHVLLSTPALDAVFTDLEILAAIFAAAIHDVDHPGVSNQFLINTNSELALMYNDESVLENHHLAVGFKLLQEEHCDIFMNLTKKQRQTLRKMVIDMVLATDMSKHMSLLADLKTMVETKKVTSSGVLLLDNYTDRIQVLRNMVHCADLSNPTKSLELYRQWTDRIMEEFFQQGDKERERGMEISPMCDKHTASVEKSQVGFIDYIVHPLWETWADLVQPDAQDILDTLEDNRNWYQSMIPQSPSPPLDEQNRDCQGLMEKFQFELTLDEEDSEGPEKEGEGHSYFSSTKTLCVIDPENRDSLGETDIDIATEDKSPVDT
Sequence of Cytochrome P450 3A4 (Homo sapiens) (P08684 whole entry, looked up): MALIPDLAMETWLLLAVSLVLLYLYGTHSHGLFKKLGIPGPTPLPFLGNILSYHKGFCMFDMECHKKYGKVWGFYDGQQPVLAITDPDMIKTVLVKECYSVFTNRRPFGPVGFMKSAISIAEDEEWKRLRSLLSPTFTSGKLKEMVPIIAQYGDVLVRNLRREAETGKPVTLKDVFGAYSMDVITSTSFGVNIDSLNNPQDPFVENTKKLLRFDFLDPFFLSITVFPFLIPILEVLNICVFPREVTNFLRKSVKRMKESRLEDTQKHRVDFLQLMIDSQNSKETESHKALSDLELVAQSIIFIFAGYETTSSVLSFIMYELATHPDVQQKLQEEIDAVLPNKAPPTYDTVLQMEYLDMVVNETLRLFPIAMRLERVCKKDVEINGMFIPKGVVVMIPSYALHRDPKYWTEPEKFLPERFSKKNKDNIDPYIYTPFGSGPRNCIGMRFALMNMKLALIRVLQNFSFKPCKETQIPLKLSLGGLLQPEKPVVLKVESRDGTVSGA
Sequence of Cytochrome P450 2D6 (Homo sapiens) (P10635 whole entry, looked up): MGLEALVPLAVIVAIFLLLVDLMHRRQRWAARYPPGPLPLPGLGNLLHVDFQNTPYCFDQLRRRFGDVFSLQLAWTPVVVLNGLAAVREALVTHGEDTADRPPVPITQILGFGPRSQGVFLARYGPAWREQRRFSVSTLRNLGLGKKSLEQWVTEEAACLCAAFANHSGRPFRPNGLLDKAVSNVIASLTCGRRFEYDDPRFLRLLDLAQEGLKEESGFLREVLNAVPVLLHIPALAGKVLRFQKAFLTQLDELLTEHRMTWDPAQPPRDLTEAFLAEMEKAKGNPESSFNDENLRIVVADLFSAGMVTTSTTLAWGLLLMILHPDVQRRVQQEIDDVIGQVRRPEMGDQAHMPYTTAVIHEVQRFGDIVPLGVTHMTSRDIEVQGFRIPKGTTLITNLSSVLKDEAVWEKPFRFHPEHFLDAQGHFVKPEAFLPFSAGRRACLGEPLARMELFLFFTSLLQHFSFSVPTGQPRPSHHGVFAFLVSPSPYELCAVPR
Sequence of Guanine nucleotide-binding protein G(i) subunit alpha-1 (Homo sapiens) (P63096 whole entry, looked up): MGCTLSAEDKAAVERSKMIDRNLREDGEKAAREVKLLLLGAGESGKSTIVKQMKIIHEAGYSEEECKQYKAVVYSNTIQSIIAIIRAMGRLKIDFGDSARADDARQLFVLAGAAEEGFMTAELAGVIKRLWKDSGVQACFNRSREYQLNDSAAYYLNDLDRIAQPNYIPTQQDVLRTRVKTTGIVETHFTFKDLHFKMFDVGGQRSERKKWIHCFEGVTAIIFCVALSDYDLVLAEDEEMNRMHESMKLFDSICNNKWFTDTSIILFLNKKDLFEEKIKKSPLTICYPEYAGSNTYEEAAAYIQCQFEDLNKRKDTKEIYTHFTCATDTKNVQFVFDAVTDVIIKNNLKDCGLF

Consider `NC(=NCCCCCCN=C(N)/N=C(\N)Nc1ccc(Cl)cc1)/N=C(\N)Nc1ccc(Cl)cc1`, for which the figures for the Potency in assay [1] and in assay [13] were 31.6 µM (active) and 7.94 µM (active), respectively. For the same compound, the result in assay [2], in assay [3], in assay [5], in assay [7], in assay [10] and in assay [14] was inactive. Besides, the Potency entry in [4], in assay [6], in assay [8], in assay [9], in assay [11] and in [12] was “inactive” throughout.

For the compound `Cc1cc(N)c2cc(NC(=O)Nc3ccc4nc(C)cc(N)c4c3)ccc2n1`, the compound was classed as inactive in assay [2].

Regarding `Oc1ccc(Cl)cc1Sc1cc(Cl)ccc1O`, the compound was called inactive in [2], in assay [3], in assay [5], in assay [7] and in assay [10]. In addition, the Potency result in [4], in [6], in assay [8], in [9], in assay [11] and in assay [12] was “inactive” in each case.

On to `Nc1ccc(C(=O)O)cc1`, for which the activity change, negative = cytotoxicity in assay [1] is -3.72%. The outcome in [3], in assay [5], in assay [7], in assay [10] and in assay [14] was inactive. Further, the Potency entry in assay [4], in assay [6], in [8], in assay [9], in assay [11] and in assay [12] was “inactive” each time. In addition, in assay [15], the Potency result was “inactive”.

As for `COC1=CC(=O)C[C@@H](C)[C@]12Oc1c(Cl)c(OC)cc(OC)c1C2=O`, in [1], the activity change, negative = cytotoxicity was -20.5%. In addition, the call in [3], in assay [5], in assay [7], in assay [10] and in assay [14] was inactive. The Potency entry in assay [4], in assay [6], in assay [8], in assay [9], in assay [11] and in assay [12] was “inactive” throughout.

With `CN1CCN(CCCN2c3ccccc3Sc3ccc(S(=O)(=O)N(C)C)cc32)CC1`, in [2], the result was inactive.

On to `CC(O)(P(=O)(O)O)P(=O)(O)O`, for which the compound was classed as inactive in [2].

For the compound `CC(C)(C)CC(C)(C)c1ccc(OCCOCC[N+](C)(C)Cc2ccccc2)cc1`, the activity change, negative = cytotoxicity in [1] is -104% (active). Also, the Potency result in assay [4] is “inactive”. In addition, the Potency in assay [6] was 31.6 µM (active). Also, in assay [14], the result was inactive.

As to `CN1[C@@H]2CC[C@H]1CC(OC(=O)c1c[nH]c3ccccc13)C2` (stereo not given in full), the outcome in [2] and in assay [16] was inactive.

Regarding `O=c1ccc2ccccc2o1`, the activity change, negative = cytotoxicity in assay [1] was 4.05%. The compound was classed as inactive in assay [3], in assay [5], in assay [7], in assay [10] and in [14]. Also, the Potency entry in assay [4], in [6], in [8], in [9], in [11] and in assay [12] was “inactive” each time. Further, the Potency entry in assay [15] was “inactive”.

With `CC(C)N=C(N)/N=C(\N)Nc1ccc(Cl)cc1`, the compound was classed as inactive in assay [2].

Take `CC(=O)Oc1ccc(C(c2ccc(OC(C)=O)cc2)c2ccccn2)cc1`: the activity change, negative = cytotoxicity in [1] is -3.78%. For the same compound, the compound was classed as inactive in [3], in [5], in assay [7], in assay [10] and in [14]. Further, the Potency entry in assay [4], in assay [6], in assay [8], in [9], in assay [11] and in assay [12] was “inactive” in each case.
